Data reported in PubChem BioAssay (NCI).
This is part of a sample that, as a whole, favours compounds with a hit. Of some 83,000 tested, about 20% had one in any assay.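 Single-dose data. Exposure time 48 hours. Values below 10 considered active.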 Values without a mark were called inactive.

Test system: IGROV1 ovarian
Test: NCI-60 one-dose screen, 48 h (100 = growth as untreated, 0 = no growth, -100 = all killed)
Details: 10 µM

How did the growth turn out when COc1ccc(-c2onc(N)c2-c2cc(OC)c3c(c2)OCO3)cc1 was run?
The growth was 41.5%.

How did the growth turn out when C[C@]12CC[C@@H]3c4ccc(O)cc4CC[C@H]3[C@@H]1CC[C@@H]2NS(=O)(=O)c1ccc(C(F)(F)F)cc1 was run?
The growth was 30.5%.

Which growth does the source give for O=C(CSc1nnc(-c2ccc(Cl)cc2)o1)Nc1ccc(C(=O)/C=C/c2ccc(Cl)cc2)cc1 here?
The growth was 108%.

Which growth does the source give for Cc1cc(CCNC=O)c(C)c2c1sc1ccccc12 here?
The growth was 122%.

Which growth does the source give for COc1cc2cc(Oc3ccc(NC(=O)c4ccc(Cl)c(C(F)(F)F)c4)cc3)c(C)nc2cc1OC here?
The growth was 20.6%.

For CC(C)(C)c1ccc(S(=O)(=O)N[C@H]2CC[C@H]3[C@@H]4CCc5cc(O)ccc5[C@H]4CC[C@]23C)cc1, which growth is on record?
The growth was 44.6%.

For COc1cc2cc(Oc3ccc(NC(=O)c4cccc(C(F)(F)F)c4)cc3)c(C)nc2cc1OC, which growth is on record?
Its growth is 36.1%.

With COc1ccc(/C=C2\CCCC3=C2NC(N)=NC3c2ccc(OC)c(OC)c2)cc1OC (stereo not drawn) as the compound, how does the growth read?
The growth was 57.1%.

For Cc1c(Cl)cccc1NC(=O)CN1CCOCC1, which growth is on record?
Its growth is 110%.

With CC(C)(C)OC(=O)N1CCc2c(sc3ncnc(N/N=C/c4ccc(Br)cc4)c23)C1 as the compound, how does the growth read?
The growth was 61.1%.

Which growth does the source give for CCCCc1oc2ccccc2c1C(=O)c1cc(I)c(OCCN(CC)CC)c(I)c1 here?
Its growth is 29.5%.

CCc1c2c(nc3ccc(OC(=O)N4CCC(N5CCCCC5)CC4)cc13)-c1cc3c(c(=O)n1C2)COC(=O)[C@]3(O)CC was tested. Which growth did it give?
Its growth is 49.9%.

Which growth does the source give for NS(=O)(=O)Oc1ccc(-c2ccc3sccc3c2)cc1 here?
Its growth is 101%.
